Compounds without any hit were thinned out: in the full panel of roughly 83,000, 20% have a hit.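 How to read the values: 0–100, growth inhibition (40 = 60% inhibited); 0, no net growth; -100 to 0, cell death (-40 = 40% of starting cells died; -100 = all dead).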 Unmarked numbers belong to inactive results. The source made the active and inactive calls. The calls were made as follows: active = growth percent below 10; inactive = the rest.
Columns and labels:
Experiment in all cases: NCI-60 one-dose screen, 48 h (100 = growth as untreated, 0 = no growth, -100 = all killed)
NCI-H23 lung = conditions: 10 µM unless noted
DU-145 prostate = conditions: 10 µM unless noted
MDA-MB-231 breast = conditions: 10 µM unless noted
SF-268 CNS = conditions: 10 µM unless noted
SF-539 CNS = conditions: 10 µM unless noted
M14 melanoma = conditions: 10 µM unless noted
HCT-15 colon = conditions: 10 µM
HT29 colon = conditions: 10 µM unless noted
SNB-75 CNS = conditions: 10 µM unless noted
PC-3 prostate = conditions: 10 µM unless noted
UACC-62 melanoma = conditions: 10 µM unless noted
SK-MEL-28 melanoma = conditions: 10 µM unless noted
SN12C renal = conditions: 10 µM unless noted
ACHN renal = conditions: 10 µM unless noted
OVCAR-8 ovarian = conditions: 10 µM unless noted
OVCAR-5 ovarian = conditions: 10 µM unless noted
NCI/ADR-RES ovarian = conditions: 10 µM unless noted
MDA-MB-435 melanoma = conditions: 10 µM unless noted
HCT-116 colon = conditions: 10 µM unless noted
KM12 colon = conditions: 10 µM unless noted

Compound	growth (NCI-H23 lung)	growth (DU-145 prostate)	growth (MDA-MB-231 breast)	growth (SF-268 CNS)	growth (SF-539 CNS)	growth (M14 melanoma)	growth (HCT-15 colon)	growth (HT29 colon)	growth (SNB-75 CNS)	growth (PC-3 prostate)	growth (UACC-62 melanoma)	growth (SK-MEL-28 melanoma)	growth (SN12C renal)	growth (ACHN renal)	growth (OVCAR-8 ovarian)	growth (OVCAR-5 ovarian)	growth (NCI/ADR-RES ovarian)	growth (MDA-MB-435 melanoma)	growth (HCT-116 colon)	growth (KM12 colon)
c1ccc([As]=[As]c2ccccc2)cc1 (stereo unspecified)	-37.2% (active)	-6.06% (active)	-60.9% (active)	-39.8% (active)	-66.8% (active)	-30.2% (active)	-86.2% (active)	-82.8% (active)	14.3%	-22.9% (active)	-76.4% (active)	-25.5% (active)	-20.9% (active)	-99.1% (active)	-22.4% (active)	-7.9% (active)	9.34% (active)	-37.6% (active)	-99.4% (active)	9.67% (active)
OB([O][Hg][c]1ccccc1)[O][Hg][c]1ccccc1	-56.2% (active)	-73.5% (active)	-69.8% (active)	-51.2% (active)	-87.7% (active)	-80.9% (active)	-70.3% (active)	-55.8% (active)	-56% (active)	-60.4% (active)	-99.1% (active)	-83.2% (active)	-99.6% (active)	-95.6% (active)	-97.1% (active)	-64% (active)	-18.2% (active)	-84% (active)	-68.4% (active)	14.7%
CCC(C)[C@H]1O[C@]2(C=C[C@@H]1C)C[C@@H]1C[C@@H](C/C=C(\C)[C@@H](OC3C[C@H](OC)C(O[C@H]4C[C@H](OC)[C@@H](O)[C@H](C)O4)[C@H](C)O3)[C@@H](C)/C=C/C=C3\CO[C@@H]4[C@H](O)C(C)=C[C@@H](C(=O)O1)[C@]34O)O2 (stereo partly specified)	5.82% (active)	11.4%	-58.2% (active)	1.66% (active)	-71.6% (active)	-46.7% (active)	-20.2% (active)	-63.6% (active)	3.26% (active)	-5.32% (active)	-35% (active)	-82.4% (active)	1.84% (active)	-95.1% (active)	12.5%	-31.8% (active)	7.16% (active)	-31.6% (active)	-81.1% (active)	-12.3% (active)
COc1ccc(/C=C(/C(=O)N2CCCC2)c2cc(OC)c(OC)c(OC)c2)cc1N	41.7%	24.6%	62%	47.5%	3.13% (active)	11.7%	29.2%	9.12% (active)	-12.2% (active)	14.5%	41.5%	60.9%	40.8%	45.2%	41.8%	54.5%	68.2%	-39.8% (active)	23.5%	14.8%
CC(=O)C1CCC2C3CC=C4CC(OC(=O)Cc5ccc(N(CCCl)CCCl)cc5)CCC4(C)C3CCC12C (stereo unspecified)	96.6%	86%	112%	93.7%	79.5%	97.4%	99.5%	83.2%	93.7%	86.2%	91.4%	107%	96.6%	100%	103%	107%	96.2%	111%	93.7%	106%
Cc1cc(NC(=O)NCCOc2ccc(N3C(N)=NC(N)=NC3(C)C)cc2Cl)ccc1S(=O)(=O)F	40.2%	34.4%	58%	29%	33.6%	32.1%	92%	9.65% (active)	71.5%	-2.88% (active)	22%	51.8%	7.66% (active)	94.2%	25.3%	26.6%	102%	18.8%	13.9%	20.1%
C[CH2][Pb]([CH2]C)([CH2]C)[O]C(=O)COC	-2.61% (active)	10.3%	8.7% (active)	-14.8% (active)	-41.8% (active)	9.74% (active)	8.99% (active)	0.481% (active)	-4.45% (active)	14.1%	19.3%	18.2%	2.97% (active)	12.7%	3.57% (active)	-4.48% (active)	4.13% (active)	-12.3% (active)	-29.7% (active)	5.08% (active)
CSc1ccccc1NP1(=O)OCC(C)([N+](=O)[O-])CO1 (stereo unspecified)	106%	109%	105%	105%	91.4%	101%	93.1%	105%	86%	98%	101%	98.6%	98%	97.5%	98%	93.7%	109%	107%	98%	104%
Cc1cc(NC(=O)/C=C/c2ccc([N+](=O)[O-])cc2)ccc1S(=O)(=O)F	109%	103%	99.6%	109%	112%	112%	98.2%	99.7%	106%	98.9%	98.2%	110%	92.4%	105%	98.6%	113%	106%	99.7%	113%	97%
O=C(O)CC(Br)C(=O)CBr (stereo unspecified)	108%	111%	98.2%	106%	95.3%	103%	93.5%	109%	93.5%	98.7%	102%	102%	107%	99%	99.4%	106%	111%	108%	100%	111%
CCOc1ccc(C(O)CN(C)Cc2ccccc2)cc1Cl (stereo unspecified)	91.3%	103%	93.6%	95.5%	108%	96%	106%	98%	92.9%	89.3%	96.4%	98.5%	102%	109%	105%	102%	99.4%	103%	101%	100%
Cc1cc(N(CCCl)CCCl)ccc1C=Nc1ccc2ccccc2c1	60.8%	71.5%	92%	72.3%	69%	88%	79.7%	92%	72%	77.2%	28.4%	102%	49.7%	57%	72.7%	24.4%	71.2%	90.6%	79.9%	87.6%
CC1(C)N=C(N)N=C(N)N1c1ccc(CCCCc2ccc(S(=O)(=O)F)cc2)cc1	39.4%	31.8%	46.7%	30%	28.6%	27.6%	36.8%	8.88% (active)	63.7%	12.5%	19.8%	47.7%	26.8%	39.2%	24.3%	41.2%	113%	18.9%	12.6%	17.1%
O=[N+]([O-])c1ccc(F)c([N+](=O)[O-])c1F	111%	115%	113%	103%	105%	–	116%	103%	116%	89.3%	107%	116%	103%	113%	104%	107%	109%	103%	–	94.1%
CC(C)(NC(=O)c1nn(CCCCCF)c2ccccc12)c1ccccc1	101%	102%	98.1%	96%	100%	85.5%	96.3%	81.9%	88.5%	65%	75.4%	111%	101%	–	83.5%	103%	92.8%	103%	66.9%	107%
CC1(C)CC(=O)CC(C)(C)N1N=O	102%	107%	109%	106%	94.3%	102%	98.1%	99.4%	78.7%	–	104%	109%	106%	103%	102%	104%	100%	112%	96.3%	99.1%

Source: PubChem BioAssay (NCI)
